Results on eleven molecules are retold here after PubChem BioAssay.

Test [1] can be described thus: blockers of polyQ-driven CASP3 activation – cell-based (AID 1583). As to conditions: polyglutamine-induced caspase-3 activation, cell assay; stronger effect = higher value;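 tested at 10 µM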.
Test [2] is described as follows: yeast 75Q aggregation reduction – 75Q-TubU reporter (AID 1593). As to conditions: Yeast 75Q polyglutamine aggregation reporter.
Test [3] is described as follows: restoration of touch response, mutant HTT neurons – whole organism, C. elegans mechanosensory neurons, N-terminal huntingtin (AID 1599). As to conditions: C. elegans polyQ-huntingtin mechanosensory neurons, stronger effect = higher value.
Test [4] can be described thus: blockers of cytochrome c efflux from mitochondria – biochemical, purified mitochondria (AID 1603).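 Further: mouse liver mitochondria challenged with calcium chloride; signal normalized to the plate average as 100%.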 As to conditions: stronger effect = lower value.
Test [5] in a line: polyglutamine aggregate formation blockers (AID 1604). As to conditions: polyglutamine-induced protein aggregation inhibition assay; stronger effect = higher value; tested at 2.5 µM.
Test [6] can be described thus: glutamate transport activators, MN-1 cells, MN-1 cell line (AID 1612).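 Further: tested at 1 µM final; 0% = mean of DMSO vehicle wells on each plate; positive means more glutamate uptake than control and negative means less.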 As to conditions: MN-1 motor neuron cells, stronger effect = higher value.
Test [7] can be described thus: 75Q-TubH aggregate inhibition, S. cerevisiae, yeast (AID 1616). As to conditions: S. cerevisiae 75Q-TubH polyglutamine aggregation suppression; stronger effect = higher value.
A short description of test [8]: compounds altering viability of human ES cells (AID 493140; call rule not given here;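 further: cells exposed to compounds for four days before counting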). As to conditions: human embryonic stem cell survival screen; stronger effect = higher value.
Test [9] in a line: galactose survival enhancers in mitochondrial complex I cybrids – cell-based, galactose medium, ATP luminescence, primary screen (AID 1645843;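 active means z-score of at least 1.8 in each of two replicates, scored against plate mean and spread of sample wells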;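 further: positive z means more ATP and so rescue of galactose-driven cybrid death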). As to conditions: complex I mutant cybrid cells, 72 h, stronger effect = higher value.
Test [10] is described as follows: signal quenchers or enhancers, Cy5 substrate/SSB – biochemical, NIH Clinical Collection, E. coli SSB, artefact control for HCV NS3 helicase inhibitor project (AID 743268; call rule not given here). As to conditions: Cy5-oligo bound E. coli SSB, fluorescence interference.
Test [11] deals with Hepatitis C virus NS3 helicase. Nature of the test: blockers of NS3h binding to DNA – biochemical, fluorescence polarization, NIH Clinical Collection, primary screen (AID 743270; call rule not given here). As to conditions: NS3 helicase binding to Cy5-dT15 DNA, stronger effect = higher value, concentration not given here. For orientation: Fluorescence polarisation rises when a labelled molecule tumbles more slowly, as on binding a larger partner.

The target of test [12] is Single-stranded DNA-binding protein (Escherichia coli (strain K12)) (UniProt P0AGE0). Nature of the test: SSB-ssDNA binding inhibitors – biochemical, fluorescence polarization, NIH Clinical Collection, counter-screen for HCV NS3 helicase inhibitor project (AID 743271; in the data active means inhibition above about 28%). As to conditions: E. coli SSB-DNA binding, stronger effect = higher value, concentration not given here.
The nature of test [13]: compounds distorting NS3 helicase fluorescence signal – biochemical, NIH Clinical Collection, artefact control for HCV NS3 helicase inhibitor project (AID 743272; call rule not given here;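 further: HCV NS3 helicase with a Cy5 labelled single stranded DNA probe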). As to conditions: fluorescence interference counterscreen, HCV NS3 helicase assay; stronger effect = lower value. For orientation: Counterscreens check selectivity or assay interference.
In another test the test system is R275C. Nature of the test: BK channel mutant inhibitors and activators – cell-based, U2OS BacMam, thallium flux, beta subunits, selectivity assay, profiling panel (AID 1259406).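 Further: initial slope of Thallos dye fluorescence rise after thallium is added; log ratio against the mean of 0.3% DMSO vehicle wells on the same plate.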 As to conditions: U2OS BacMam BK variants, at 30 µM.
In another test the test system is R275C/beta1. The description is as above. As to conditions: U2OS BacMam BK variants, at 30 µM.
The subject of the next test is R275C/beta2Delta. The description is as above. As to conditions: U2OS BacMam BK variants, at 30 µM.
Another test concerns R275C/beta4. The description is as above. As to conditions: U2OS BacMam BK variants, at 30 µM.
A further test concerns R275C/Slo1WT/beta2. Described as above. As to conditions: U2OS BacMam BK variants, at 30 µM.
Test [14] in a line: viability loss with induced miR-34 in A549 – imaging, A549 dox-inducible miR-34, nuclei and caspase counts, primary screen (AID 1347080;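 active means compounds whose cell count with miR-34 switched on is under 0.7 times the count with it off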). As to conditions: A549 miR-34 inducible, Hoechst nuclei count, 48 h.
Where [15] appears, read: stronger effect = lower value, cell number ratio, induced over uninduced.
The mark [16] stands for this setting: measured here: relative caspase fold change +Dox/-Dox.
[17] abbreviates: measured here: total cells with miR-34 induction, stronger effect = lower value.
[18] abbreviates: measured here: total cells without miR-34 induction.

Values joined by “and” are separate entries in the source; they are usually repeats but may differ in a detail not shown here. Equal values may be shown once. For some of these results: Results with a measured potency or affinity are listed apart. A structure can be active in one record and inactive in another. Active and inactive are the calls of the source.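 How the source made its calls, unless noted: active means thallium flux through the channel raised or lowered by more than 3 SD from vehicle-only wells, actives on both sides; inactive means the rest.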

Regarding `c1ccc([C@H]2CN3CCSC3=N2)cc1`, the inhibition (as a rule, the relative decrease from the control value, in per cent) in [1] came to 60.8%. In [2], this molecule returned a score of 1.41. In addition, the rescue above control in test [3] was -9.67. Besides, the cytochrome c release ratio in test [4] turned out to be 0.88. Moreover, the inhibition of aggregation in [5] was 72.2%. In addition, the glutamate uptake change in [6] was 4.54%. The same molecule yielded an aggregation suppression score in [7] of 1.54. In [8], the survival is 17.8 (inactive) and 98.4 (inactive). For the same molecule, in test [9], the z-score is 0.83 (inactive) and -0.1 (inactive).
Regarding `CC[C@H](C)C(=O)O[C@H]1C[C@@H](C)C=C2C=C[C@H](C)[C@H](CC[C@@H]3C[C@@H](O)CC(=O)O3)[C@H]21`, the inhibition in test [1] was -14.6%; in test [11], 3.18% (inactive); in test [12], 3.34% (inactive). Besides, the score in [2] is -1.08. Moreover, the rescue above control in test [3] was -2.24. Besides, the cytochrome c release ratio in [4] worked out at 0.75. This molecule had an inhibition of aggregation in test [5] of 26.5%. For the same molecule, the glutamate uptake change in test [6] is -19%. In [7], the aggregation suppression score was found to be 0.603. Further, the survival in test [8] is 2.08 (inactive). For the same molecule, the fluorescence ratio in test [10] is 1.1 (inactive); in test [13], 0.96 (inactive). For the same molecule, the z-score in test [9] is -0.3 (inactive) and -0.62 (inactive) and -0.095 (inactive). The log fold change Tl+ flux is -0.0727 (inactive) in the test with R275C; 0.0657 (inactive) with R275C/beta1; 0.0172 (inactive) with R275C/beta2Delta; 0.0477 (inactive) in the test on R275C/beta4; -0.0508 (inactive) in the test on R275C/Slo1WT/beta2.
On to `Clc1cccc(Cl)c1NC1=NCCN1`, for which the inhibition in [1] was 5.5%; in [11] it was -2.77% (inactive); in [12], -2.41% (inactive). The molecule further registered a score in [2] of 1.4. For the same molecule, in test [3], the rescue above control amounted to 13.6. Moreover, in test [4], the cytochrome c release ratio came to 1.31. Besides, the inhibition of aggregation in [5] amounted to 86.9%. For the same molecule, in test [6], the glutamate uptake change came out at 13.8%. This molecule also came in with an aggregation suppression score in test [7] of 1.85. Also, the survival in test [8] is 20.8 (inactive). For the same molecule, the results for the fluorescence ratio in test [10] and in [13] were 1.05 (inactive) and 1.02 (inactive), respectively. Further, the log fold change Tl+ flux was -0.0635 (inactive) in the test on R275C; 0.000941 (inactive) with R275C/beta1; -0.00732 (inactive) in the test on R275C/beta2Delta; 0.0373 (inactive) in the test with R275C/beta4; 0.0101 (inactive) in the test on R275C/Slo1WT/beta2.
Take `CCC1(c2ccccc2)C(=O)NCNC1=O`: the inhibition in test [1] was 9.61%; in test [11] it was -2.27% (inactive); in [12], -0.48% (inactive). In addition, the score in test [2] stood at 1.24. Besides, the rescue above control in [3] is -6.81. Moreover, in test [4], the cytochrome c release ratio came out at 1.19. In [5], this molecule returned an inhibition of aggregation of 63%. Also, the glutamate uptake change in [6] was -24.4%. The molecule further displayed an aggregation suppression score in test [7] of 1.22. In addition, in test [8], the survival is 5.92 (inactive). Besides, the fluorescence ratio in test [10] was 1.04 (inactive); in test [13] it was 0.97 (inactive). In test [9], the z-score was 1.15 (inactive) and 0.365 (inactive) and 1.9 (inactive). For the same molecule, the log fold change Tl+ flux was -0.0184 (inactive) in the test with R275C; -0.0109 (inactive) in the test with R275C/beta1; -0.0215 (inactive) with R275C/beta2Delta; 0.0127 (inactive) in the test with R275C/beta4; -0.0237 (inactive) with R275C/Slo1WT/beta2.
`CCN(CCO)CCCC(C)Nc1ccnc2cc(Cl)ccc12` (configuration not stated): the inhibition in test [1] is -6.7%. In test [2], the score worked out at 1.54. Moreover, the rescue above control in test [3] is -3.82. For the same molecule, the cytochrome c release ratio in test [4] stood at 0.8. The molecule also registered an inhibition of aggregation in test [5] of 27.4%. Besides, the glutamate uptake change in test [6] turned out to be 0%. In test [7], this molecule displayed an aggregation suppression score of 1.3. The fold change in test [14] (setting [15]) is 0.835 (inactive); in test [14] (setting [16]) it was 5.27. In addition, the values for the cell count in test [14] (setting [17]) and in [14] (setting [18]) were 11300 and 13500, respectively.
Consider `O=C1CCC(N2C(=O)c3ccccc3C2=O)C(=O)N1` (configuration not stated), for which the inhibition was 8.81% in test [1], -1.36% (inactive) in test [11] and -1.24% (inactive) in [12]. The molecule also gave a score in test [2] of 1.27. The same molecule showed a rescue above control in test [3] of 21.9. Moreover, in [4], the cytochrome c release ratio came out at 1.09. In test [5], the inhibition of aggregation was 81%. In addition, the glutamate uptake change in test [6] is -12.1%. Besides, in test [7], the aggregation suppression score was determined as 1.48. In test [8], the survival was 19.2 (inactive). The fluorescence ratio in test [10] was 1.04 (inactive); in test [13] it was 0.99 (inactive). For the same molecule, the log fold change Tl+ flux in the test with R275C was 0.0291 (inactive); in the test on R275C/beta1, -0.0697 (inactive); with R275C/beta2Delta, 0.0347 (inactive); in the test with R275C/beta4, -0.108 (inactive); in the test with R275C/Slo1WT/beta2 it was -0.0685 (inactive).
Take `NC12CC3CC(CC(C3)C1)C2`: the inhibition in [1] is -8.1%; in test [11] it was -0.45% (inactive); in test [12], -1.24% (inactive). This molecule displayed a score in [2] of 1.77. Moreover, the rescue above control in [3] was -3.19. In addition, the cytochrome c release ratio in test [4] turned out to be 0.94. The inhibition of aggregation in [5] was 63.2%. In addition, the glutamate uptake change in [6] was -5.28%. In test [7], this molecule yielded an aggregation suppression score of 1.59. In [8], the survival is 4.42 (inactive). The fluorescence ratio in [10] was 0.99 (inactive); in [13] it was 0.97 (inactive). Also, in [9], the z-score is 0.28 (inactive) and 0.225 (inactive) and 0.335 (inactive). The log fold change Tl+ flux with R275C is -0.00425 (inactive); in the test on R275C/beta1, 0.0102 (inactive); in the test on R275C/beta2Delta, 0.045 (inactive); in the test on R275C/beta4 it was -0.0136 (inactive); in the test on R275C/Slo1WT/beta2 it was 0.0148 (inactive).
Consider `CC[C@H]1CN2CCc3cc(OC)c(OC)cc3[C@@H]2C[C@@H]1C[C@H]1NCCc2cc(OC)c(OC)cc21`, for which the fold change is 1.04 (inactive) and 0.853 (inactive) in test [14] (setting [15]); 1.32 and 1.38 in test [14] (setting [16]). Moreover, the cell count was 1340 and 1650 in test [14] (setting [17]); 1300 and 1930 in test [14] (setting [18]). The z-score in [9] is -0.955 (inactive).
In the case of `Oc1ccc(/C=C/c2cc(O)cc(O)c2)cc1`, the survival in test [8] is 13.8 (inactive). The fluorescence ratio in test [10] is 0.95 (inactive); in test [13], 0.93 (inactive). For the same molecule, the inhibition in [11] is -2.84% (inactive); in test [12], -2.76% (inactive). Also, the z-score in [9] is 2.52 (active) and 1.26 (inactive). The log fold change Tl+ flux in the test on R275C is 0.00518 (inactive); with R275C/beta1, 0.139 (active); with R275C/beta2Delta, 0.139 (active); with R275C/beta4 it was 0.092 (active); in the test on R275C/Slo1WT/beta2 it was 0.0308 (inactive).
Consider `CCCCCN=C(N)N/N=C/c1c[nH]c2ccc(OC)cc12`, for which the fluorescence ratio in test [10] was 0.7 (active); in test [13], 0.88 (inactive). The inhibition in test [11] is 8.32% (inactive); in [12] it was 7.6% (inactive).
Take `CCOC(=O)[C@H](CCc1ccccc1)N[C@H]1CCc2ccccc2N(CC(=O)O)C1=O`: the fluorescence ratio in [10] is 1.03 (inactive); in test [13] it was 1.04 (inactive). The inhibition in test [11] is -1.98% (inactive); in test [12], 2.98% (inactive). Moreover, the fold change in [14] (setting [15]) is 0.89 (inactive) and 0.936 (inactive); in [14] (setting [16]), 2.29 and 1.38. Besides, the cell count in test [14] (setting [17]) is 9000 and 10300; in test [14] (setting [18]), 10100 and 11000. In addition, in test [9], the z-score was 0.145 (inactive). For the same molecule, the log fold change Tl+ flux in the test with R275C is 0.0199 (inactive); with R275C/beta1 it was -0.0262 (inactive); in the test with R275C/beta2Delta, 0.041 (inactive); in the test with R275C/beta4, -0.0252 (inactive); with R275C/Slo1WT/beta2 it was -0.00529 (inactive).
